Several values for one entry are separate records, joined by “and”; a condition that tells them apart may be missing. Identical values can stand only once. Counter-ions that a name gives are not always drawn.
tested on: LOC_OS01G14860-cb001; experiment: thermal shift delta Tm vs DMSO control; higher = stronger stabilization (binding); settings: 12.5 µM; protein concentration 2 µM
Procedure, shortened: (§1)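 Rice kinase domain constructs were expressed in E. coli, purified, and tested by differential scanning fluorimetry with compound added in DMSO. Each well of a 96-well plate held 19.5 μl of 2 μM kinase in 100 mM potassium phosphate pH 7.5, 150 mM NaCl, 10% glycerol and 5 × SYPRO Orange, and fluorescence was read from 25°C to 95°C at 0.05°C/s. The melting temperature shift is the mean of triplicates, taken against protein with DMSO alone after Boltzmann fitting.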

Structure (SMILES)	thermal shift delta Tm [°C]
COc1ncc(-c2ccc3nccc(-c4ccnnc4)c3c2)cc1NS(=O)(=O)c1ccc(F)cc1F	1.9
Cc1c[nH]c(/C=C2\C(=O)Nc3ccccc32)c1CCC(=O)O	1.61
Cc1cc(Nc2cc(Cl)nc(Oc3ccc([N+](=O)[O-])cc3)n2)n[nH]1 [Autophinib]	7.77
O=C(c1ccc(/C=C/c2n[nH]c3ccccc23)cc1)N1CCNCC1	1.8
COc1ccc(CNC(=O)Nc2ncc([N+](=O)[O-])s2)cc1	3.27
Cc1cc2c(F)c(Oc3ncnn4cc(OC[C@@H](C)O)c(C)c34)ccc2[nH]1	0.41
C=CC(=O)Nc1cccc(Oc2nc(Nc3ccc(N4CCN(C)CC4)cc3)nc3ccsc23)c1	0.91
O=c1cc(N2CCOCC2)oc2c(-c3ccc4c(c3)OCCO4)csc12	2.26
c1nc2c(NC3CCCCC3)nc(Nc3ccc(N4CCOCC4)cc3)nc2[nH]1 [Reversine]	2.02

tested on: LOC_OS01G21960-cb002; experiment: as above; settings: 12.5 µM; protein concentration 2 µM
Procedure, shortened: as §1

Structure (SMILES)	thermal shift delta Tm
C[C@H](CN(C)C)Oc1nc(Nc2cc3cccc(Cl)c3cn2)cnc1C#N	1.95 °C
CN1c2ccccc2C(=O)Nc2cnc(Nc3ccc(N4CCC(O)CC4)cc3)nc21	0.64 °C
CCNc1nc(Nc2cc(F)c(C(=O)N3CCOCC3)cc2OC)ncc1C(F)(F)F	0.79 °C
COc1cc2ncnc(Nc3ccc(Oc4ccccc4)cc3C)c2cc1OC	0.26 °C
O=C1NC(=O)/C(=C/c2cccc(C(F)(F)F)c2)S1	0.28 °C
COc1ccc(C(=O)Nc2sc3c(c2C(N)=O)CCCC3)cc1OC	0.49 °C
C#Cc1cccc(Nc2ncnc3cc(OCCOC)c(OCCO)cc23)c1	0.99 °C
FC(F)(F)c1ccc(/C=C/c2nc(COc3ccc(CCCCn4ccnn4)cc3)co2)cc1 [Mubritinib (TAK 165)]	-0.04 °C
CNC(=O)Nc1ccc(-c2nc(N3CC4CCC(C3)O4)c3cnn(C4CCC5(CC4)OCCO5)c3n2)cc1	1.21 °C
CC(C)(C)NS(=O)(=O)c1cncc(-c2cc(F)c3nc(N)nn3c2)c1	0.56 °C
C[C@@H]1CN(CC(=O)Nc2ccc3c(c2)Cc2cccc(-c4cc(=O)cc(N5CCOCC5)o4)c2S3)C[C@H](C)O1	0.63 °C
COCCOc1ccc2c(c1)ncn2-c1ccc2cccc(N3CCC(N)CC3)c2n1	3.75 °C
Cc1ccc(NC(=O)c2ccc(CN3CCN(C)CC3)cc2)cc1Nc1nc(-c2cccnc2)cs1 [Masitinib (AB1010)]	0.26 °C
Cn1cc(-c2cnn3c(N)c(Br)c([C@@H]4CCCNC4)nc23)cn1	1.25 °C
COc1ccc(-c2cc3c(C)nc(N)nc3n([C@H]3CC[C@H](OCCO)CC3)c2=O)cn1	0.57 °C
Cc1ccc(S(=O)(=O)/C=C/C#N)cc1	0.75 °C
CCCS(=O)(=O)Nc1ccc(F)c(C(=O)c2c[nH]c3ncc(-c4ccc(Cl)cc4)cc23)c1F [Vemurafenib (PLX4032, RG7204)]	2.86 °C
C[C@@H](N)c1ccc(C(=O)Nc2ccnc3[nH]ccc23)cc1	1.78 °C
O=C(NC1CCNCC1)c1n[nH]cc1NC(=O)c1c(Cl)cccc1Cl	0.86 °C and 0.55 °C

Structure (SMILES)	thermal shift delta Tm
NCC(=O)Nc1ccc(-n2nc(C(F)(F)F)cc2-c2ccc3c(ccc4ccccc43)c2)cc1	0.55 °C
CCn1c(-c2nonc2N)nc2cnc(Oc3cccc(NC(=O)c4ccc(OCCN5CCOCC5)cc4)c3)cc21	0.9 °C
COc1cc2c3cc1Oc1c(OC)c(OC)cc4c1[C@@H](Cc1ccc(O)c(c1)Oc1ccc(cc1)C[C@@H]3N(C)CC2)N(C)CC4 [Berbamine (dihydrochloride)]	0.36 °C
COc1cc2ncc(-c3ccccc3)nc2cc1OC [Tyrphostin AG 1296]	0 °C
C[C@H]1CNCCCN1S(=O)(=O)c1cccc2cncc(F)c12 [Ripasudil (K-115) hydrochloride dihydrate]	0.88 °C
N#Cc1c(NC(=O)c2cccc3ccccc23)sc2c1CCCC2 [JNK Inhibitor IX]	0.78 °C
CC(C)N(CCC(=O)c1ccc2ccccc2c1)Cc1ccccc1	0.24 °C
COC(=O)c1ccc2c(c1)NC(=O)/C2=C(\Nc1ccc(N(C)C(=O)CN2CCN(C)CC2)cc1)c1ccccc1 [Nintedanib (BIBF 1120)]	0.47 °C
Nc1ccc(-c2ccc3ncc4ccc(=O)n(-c5cccc(C(F)(F)F)c5)c4c3c2)cn1 [Torin 2]	1.41 °C
COc1ccc2c(Oc3ccc(NC(=O)c4c(C)n(CC(C)(C)O)n(-c5ccccc5)c4=O)nc3)ccnc2c1	0.62 °C
COc1ncc(-c2ccc3nccc(-c4ccnnc4)c3c2)cc1NS(=O)(=O)c1ccc(F)cc1F	1.2 °C
Cc1c[nH]c(/C=C2\C(=O)Nc3ccccc32)c1CCC(=O)O	0.56 °C
Cc1cc(Nc2cc(Cl)nc(Oc3ccc([N+](=O)[O-])cc3)n2)n[nH]1 [Autophinib]	1.42 °C
O=C(c1ccc(/C=C/c2n[nH]c3ccccc23)cc1)N1CCNCC1	2.42 °C
COc1ccc(CNC(=O)Nc2ncc([N+](=O)[O-])s2)cc1	1.49 °C
Cc1cc2c(F)c(Oc3ncnn4cc(OC[C@@H](C)O)c(C)c34)ccc2[nH]1	0.22 °C
C=CC(=O)Nc1cccc(Oc2nc(Nc3ccc(N4CCN(C)CC4)cc3)nc3ccsc23)c1	1.61 °C
O=c1cc(N2CCOCC2)oc2c(-c3ccc4c(c3)OCCO4)csc12	0.76 °C
c1nc2c(NC3CCCCC3)nc(Nc3ccc(N4CCOCC4)cc3)nc2[nH]1 [Reversine]	2.54 °C
